Measured values published in PubChem BioAssay (NCI).
This is part of a sample that, as a whole, favours compounds with a hit. Of some 83,000 tested, about 20% had one in any assay.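 96-well plates, one dose, 48 hours. Percent growth reported; active if below 10.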 Unmarked numbers belong to inactive results. Activity calls are given as the source filed them.

Tests used:
Assay in all cases: NCI-60 one-dose screen, 48 h (100 = growth as untreated, 0 = no growth, -100 = all killed)
Details in all cases: 10 µM unless noted
[1] = test system: SR leukemia
[2] = test system: RPMI-8226 leukemia
[3] = test system: OVCAR-8 ovarian
[4] = test system: OVCAR-5 ovarian
[5] = test system: OVCAR-4 ovarian
[6] = test system: SK-OV-3 ovarian
[7] = test system: OVCAR-3 ovarian
[8] = test system: HS 578T breast
[9] = test system: NCI/ADR-RES ovarian
[10] = test system: IGROV1 ovarian

Row | Structure (SMILES) | growth [1] | growth [2] | growth [3] | growth [4] | growth [5] | growth [6] | growth [7] | growth [8] | growth [9] | growth [10]
1 | COc1ccc(CN2C(=O)OC(C)(COC(C)=O)C2=O)cc1 (stereo unspecified) | 94% | 103% | 104% | 97.2% | 104% | 97.3% | 112% | 108% | 109% | –
2 | CC(C)n1c2ccc(Br)cc2c2c3c(c4c5ccccc5ccc4c21)C(=O)NC3=O | 61.6% | 91.6% | 100% | 87.7% | 94.2% | 105% | 94.2% | 108% | 93.2% | –
3 | Cc1oc(-c2ccc(Cl)cc2)nc1C1=NN(C(=O)c2ccncc2)C(c2ccccc2)C1 (stereo unspecified) | 101% | 80.3% | 95.4% | 105% | 85.4% | 91.9% | 92.4% | 87.4% | 94% | –
4 | O=c1oc2c(cnc3ccccc32)cc1-c1cccc(Cl)c1 | 93% | 101% | 109% | 94% | 102% | 105% | 112% | – | 103% | 106%
5 | CC(C)C1C2=C(NCCN1C(=O)c1ccncc1)C(C)(C)N(Cc1ccccc1)C2=O (stereo unspecified) | 89.4% | 112% | 108% | 107% | 111% | 98.9% | 102% | – | 99.4% | –
6 | COc1ccc(C(=O)C/C(=C\c2ccc(O)c(OC)c2)C(=O)NN)cc1 | 26.9% | 80.3% | 80.7% | 105% | 101% | 79.9% | 87.6% | 101% | 74.8% | –
7 | COc1cc2c(c(OC)c1OC)C(=O)CC(c1cccc(C(=O)Nc3ccc(C#N)cc3)c1)O2 (stereo unspecified) | 41.2% | 29.7% | 42.9% | 102% | 55.2% | 104% | 74.5% | 92.4% | 52.4% | –
8 | COc1cc(/C=C/C(=O)c2cccc(-n3cc(-c4ccc(Cl)cc4)[nH]c3=O)c2)ccc1O | 33% | 5.06% (active) | 46.5% | 91.4% | 57% | 97.9% | 3.36% (active) | 76.5% | 35.4% | –
9 | COc1ccc(/C=N/Nc2c3ccccc3nc3ccccc23)cc1 | 95.6% | 83.8% | 97% | 111% | 81.7% | 90.8% | 91.7% | 93.1% | 102% | –
10 | c1ccc(-c2ccc3c(c2)C2(CCNCC2)CN3)cc1 | 96% | 97.5% | 99.2% | 98.1% | 91.5% | 79.4% | 86.2% | 93.6% | 94.3% | –
11 | COc1ccc2cc(C(=O)N3CCC([C@@H](C)C(=O)NCc4ccc5c(c4)OCO5)CC3)[nH]c2c1 | 62.6% [50 µM] | 47.1% [50 µM] | 16.3% [50 µM] | 73.1% [50 µM] | 53.3% [50 µM] | 1.39% [50 µM] (active) | 8.71% [50 µM] (active) | – | 38.3% [50 µM] | 41.6% [50 µM]
12 | N#Cc1ccc(/C=C/c2cn(-c3ccccc3)nc2-c2cccc([N+](=O)[O-])c2)cc1 | 66.5% | 74.8% | 44.1% | 64.2% | 33.1% | 69.8% | 70% | 76.2% | 62.8% | –
13 | Oc1nc(NCc2ccccc2)sc1/C=C1\C=Nc2ncccc21 | 2.17% (active) | 87.1% | 47.9% | 82.2% | 96.4% | 53.9% | 53.5% | 53.2% | 73.7% | –
14 | ClC(Cl)c1nc(-c2ccccc2)n2nc(-c3ccccc3)cc2n1 | 7.56% (active) | 0.699% (active) | 16.5% | 0.621% (active) | -10.8% (active) | 9.58% (active) | -28.3% (active) | -27.3% (active) | 6.09% (active) | –
15 | O=C(Nc1ccc(Nc2ccncc2)cc1)c1ccc(Nc2ccnc3ccc([N+](=O)[O-])cc23)cc1 | -14.2% (active) | 63.4% | 104% | 105% | 84.4% | 89.1% | 93.1% | – | 106% | –
16 | CCN(CCNc1ccc(C)c2sc3cc(Cl)ccc3c(=O)c12)CC(C)(C)O | 49.6% | 49.4% | 85.5% | 70.2% | 72.8% | 45.1% | 91.7% | 79.3% | 74.6% | –
17 | O=C1c2cccnc2C(=O)c2c1c(C(=O)OCCc1ccccn1)c1ccccn21 | -10.9% (active) | -27.2% (active) | -14% (active) | 9.08% (active) | 4.6% (active) | -66.5% (active) | -16.1% (active) | -28.6% (active) | -26.4% (active) | –
18 | COCCn1cc(-c2nc(-c3cn(CCOC)c4ncccc34)cs2)c2cc(F)ccc21 | 35.3% | 61.3% | 62.4% | 38.8% | 25.4% | 76.8% | 17.6% | 70.8% | 63.8% | –
19 | O=C(C[C@]1(O)C(=O)Nc2ccc(Br)cc21)c1ccco1 | 97.9% | 100% | 98.2% | 106% | 104% | 95.2% | 102% | 102% | 100% | –
20 | Oc1c(I)cc(I)cc1CN(Cc1ccccn1)Cc1ccccn1 | 9.92% (active) | 16.1% | 10.1% | 55.1% | 26.4% | 25.8% | 30.8% | 38.9% | 0.252% (active) | –
21 | Nc1ncnc2c1N=C(c1ccc(Cl)cc1)CC(c1cccc(Nc3ccnc4cc(Cl)ccc34)c1)N2 (stereo unspecified) | -12.6% (active) | -20.5% (active) | 77.9% | 111% | 70.7% | 80.5% | 80.6% | 68.2% | 73.1% | –
22 | Fc1cc2[nH]ncc2c2c3c(c(-c4cn[nH]c4C(F)(F)F)nc12)CCCC3 | -30.2% (active) | 8.27% (active) | 6.94% (active) | 4.77% (active) | 24.1% | -24.5% (active) | -11.3% (active) | -18.4% (active) | 45.6% | –
23 | O=S(O)c1cc(Cl)cc(Cl)c1OCc1ccccc1 | 92.6% | 93.1% | 97.6% | 99% | 113% | 102% | 107% | 95.4% | 103% | –
24 | COc1cc(N2C(=O)[C@H](Cl)C2c2ccc(SC)cc2)cc(OC)c1OC (stereo partly specified) | – | 3.63% (active) | 8.62% (active) | 70% | 48% | 20.4% | 3.77% (active) | 25.1% | -0.874% (active) | 27.8%
25 | CCOC(=O)C1=C(CCl)N(C)C(=O)NC1c1ccc2c(c1)OCO2 (stereo unspecified) | – | 12.3% | 44.9% | 76.9% | 55.9% | 93.7% | 25.2% | 50% | 72% | 74.6%
26 | Fc1cccc(CNc2c3ccccc3nc3ccccc23)c1 | – | 10.1% | 36% | 43.8% | 30.5% | 51.1% | 67% | 63.9% | 30.1% | 25.6%
27 | CC(=O)c1sc(-c2ccc(F)cc2)cc1O | – | 105% | 104% | 111% | 79.5% | 102% | 109% | 117% | 106% | 115%
